# ELG1 genotox – qHTS screen for small molecules that induce genotoxicity in human embryonic kidney (HEK293T) cells expressing luciferase-tagged ELG1; HEK293T ELG1-luciferase reporter, luminescence, 16 h; Potency, µM (series often up to 46 µM), for the others: top-dose activity change, positive = activation, most hits filed as activators; hit rate 1.3% among 330,000; also: % of control where 0% means no effect; nearly all actives have a fitted effect of over 60% in size
#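 HEK293T cells expressing luciferase-tagged ELG1 were exposed to compound or DMSO vehicle for 16 hr at 37 °C and 5% CO2. Luciferase activity was then measured with ONE-Glo after 30 min at room temperature.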
# SMN2 splice enh – qHTS Assay for Enhancers of SMN2 Splice Variant Expression | HEK293 SMN2-luciferase splicing reporter, luminescence, 30-36 h | Potency, µM (titrated, usually from 46.1 µM), for the others: at the top dose activity change, positive = activation, actives largely listed as activators | hit rate 2.8% among 210,000 | AID 1458, 2008; also: % of control where 0% means no effect; nearly all actives have a fitted effect of over 55% in size
#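 qHTS luciferase splicing reporter: luminescence rises when SMN2 exon 7 is included in transfected HEK293 cells. Compound exposure lasted 30-36 h at 37C, with 4.5 mM final sodium butyrate as control, followed by a ONE-Glo read.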
# Rab9 promoter act – qHTS Assay for Rab9 Promoter Activators. Huh7 Rab9 promoter-luciferase reporter, luminescence, 24 h. Potency, µM (series often up to 9.22 µM), for inactives: at the top dose activation, negative = inhibition, actives largely listed as activators. hit rate 2.8% among 320,000; also: % of control where 0% means no effect; nearly all actives have a fitted effect of over 60% in size
#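 Promoter activation is measured as luciferase luminescence in Huh7 cells stably transfected with a Rab9 promoter–luciferase construct, following 24 h compound exposure at 37 °C and 10 min reagent incubation at ambient temperature.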
# NPC1 prom act – qHTS Assay for NPC1 Promoter Activators; Huh7 NPC1 promoter luciferase reporter, 24 h; Potency, µM (highest dose often 9.22 µM), for inactives: at the top dose activation, hits mostly activators; hit rate 2.4% among 320,000; also: % of control where 0% means no effect; nearly all actives have a fitted effect of over 60% in size
#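 Luminescence from an NPC1 promoter-driven luciferase reporter in stably transfected Huh7 cells was measured after 24 h compound treatment at 37 °C, followed by 10 min ambient incubation with luciferase detection reagent.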
# ELG1 repair inh – qHTS screen for small molecules that inhibit ELG1-dependent DNA repair in human embryonic kidney (HEK293T) cells expressing luciferase-tagged ELG1 | HEK293T ELG1-luciferase reporter, luminescence, 16 h; DNA damage induced by 5-fluorouridine | Potency, µM (top dose mostly 46.1 µM), inactives show at the top dose activity change, negative = inhibition, most hits filed as inhibitors | hit rate 2.3% among 330,000 | AID 504467, 2011; also: % is scaled to controls: 0 for no effect and ±100 for the full control effect; nearly all actives have a fitted effect of over 55% in size
#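 5-Fluorouridine DNA damage + compound/DMSO, 2,000 cells/well, 16 h, 37 °C/5% CO2. ONE-Glo, 30 min RT, luminescence. Readout = decrease in reporter signal.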
# FLuc counter – qHTS profiling assay for firefly luciferase inhibitor/activator using purifed enzyme and Km concentrations of substrates (counterscreen for miR-21 project) | Luciferin 4-monooxygenase (Photinus pyralis), P08659 | purified FLuc, Km substrates, luminescence inhibition | Potency, µM (doses to about 57.5 µM), for the others: at the highest dose activity change, negative = inhibition, usual class: inhibitors | hit rate 6.9% among 360,000;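 also: plate controls were vehicle for no effect and reference inhibitor for full effect; nearly all actives have a fitted effect of over 55% in size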
#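 Purified P. pyralis luciferase (10nM final) with 10uM D-luciferin and 10uM ATP (Km levels) in 50mM Tris acetate pH 7.5, 10mM Mg acetate, 0.01% Tween-20, 0.05% BSA; qHTS 6-point titration, ~60 µM downward; luminescence read.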
# ELG1 FLuc counter – qHTS screen for small molecules that inhibit ELG1-dependent DNA repair: Hit Confirmation in Cell-Based Luciferin Assay | AID 624247, 2012 | hit rate 3% among 350 | Potency, µM (titrated, usually from 46.1 µM), without a hit: at the highest dose activity change, negative = inhibition, hits mostly inhibitors | cell-free firefly luciferase luminescence counter-screen, ViewLux | shares compounds with ELG1 repair inh; also: % is scaled to controls: 0 for no effect and ±100 for the full control effect
# ELG1 Luc conf – HTS assay for small molecules that inhibit ELG1-dependent DNA repair in human embryonic kidney (HEK293T) cells expressing luciferase-tagged ELG1: Hit Confirmation. shares compounds with ELG1 repair inh. HEK293T ELG1-luciferase levels, luminescence; cells co-treated with 5-fluorouridine. Potency, µM (top dose mostly 46.1 µM), for the others: top-dose activity change, negative = inhibition, hits mostly inhibitors. hit rate 68% among 670; also: % is scaled to controls: 0 for no effect and ±100 for the full control effect; nearly all actives have a fitted effect of over 55% in size
# ELG1-Luc MMS – MMS-stimulated human ELG1 repair inhibition, confirmed; shares compounds with ELG1 repair inh; HEK293T luciferase-tagged ELG1 level, MMS stimulated; Potency, µM (doses to about 46.1 µM), inactives show at the top dose activity change, negative = inhibition, actives largely listed as inhibitors; hit rate 53% among 670; AID 624249; also: % is scaled to controls: 0 for no effect and ±100 for the full control effect; nearly all actives have a fitted effect of over 60% in size
# ELG1 5FU viab – qHTS screen for small molecules that inhibit ELG1-dependent DNA repair: Hit Confirmation with 5FU Viability; Potency, µM (highest dose often 46.1 µM), for the others: top-dose activity change, negative = viability loss, most hits filed as cytotoxic; shares compounds with ELG1 repair inh; cell viability with 5-FU, ELG1-dependent repair; 670 tested, under 10 active;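 also: ELG1-luc HEK293T cells cotreated with 5-fluorouridine at 10 µM final; viability measured 16 h after compound addition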
# ELG1 MMS cell – qHTS screen for small molecules that inhibit ELG1-dependent DNA repair: Hit Confirmation with MMS Viability. shares compounds with ELG1 repair inh. Cell viability with MMS, ELG1-dependent DNA repair. Potency, µM (doses to about 46.1 µM), without a hit: at the highest dose activity change, negative = viability loss, hits mostly cytotoxic. hit rate 33% among 670;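 also: ELG1-luc HEK293T cells co-treated with 10 µM MMS; viability read 16 h after compound addition; % is scaled to controls: 0 for no effect and ±100 for the full control effect; nearly all actives have a fitted effect of over 60% in size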
# ELG1 unstim viab – qHTS screen for small molecules that inhibit ELG1-dependent DNA repair: Hit Confirmation with Unstimulated Viability Assay. shares compounds with ELG1 repair inh. hit rate 8% among 900. Potency, µM (series often up to 45.9 µM), inactives show at the top dose activity change, negative = loss of viability, most hits filed as cytotoxic. cell viability counter-screen, unstimulated, luminescence;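 also: compound exposure lasted 16 hours before reading; % is scaled to controls: 0 for no effect and ±100 for the full control effect; nearly all actives have a fitted effect of over 55% in size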
# FLuc biochem – qHTS screen for small molecules that inhibit ELG1-dependent DNA repair: Hit Confirmation in Biochemical Luciferin Assay. shares compounds with ELG1 repair inh. purified firefly luciferase, luminescence counter-screen. Potency, µM (highest dose often 57.5 µM), for inactives: at the highest dose activity, negative = inhibition, usual class: inhibitors. hit rate 10% among 350. AID 624253, 2012; also: % is scaled to controls: 0 for no effect and ±100 for the full control effect
# * marks the source's active call; other numbers are inactive results; ? = inconclusive; . = no result given; [ ] = dose if it differs, or a comment. Compounds with a hit are over-represented: about 9.3% of the library has one in this group of screens. Calls follow the shape of the dose curve; as a rule, active = well fitted curve in the direction sought with a large enough effect; inconclusive = small, poorly fitted or top-dose-only effect, or another doubt; inactive = no such curve, though single readings can be large; an effect the other way counts as inactive or inconclusive. Potency is read from the fitted curve at half-maximal effect.
SMILES,ELG1 genotox,SMN2 splice enh,Rab9 promoter act,NPC1 prom act,ELG1 repair inh,FLuc counter,ELG1 Luc conf,ELG1-Luc MMS,ELG1 5FU viab,ELG1 MMS cell,ELG1 unstim viab,others
O=C(NC1CC(=O)N(c2cccc(F)c2)C1)c1cccs1 (stereo unspecified),.,.,.,.,.,5%,.,.,.,.,.,
O=C(c1cnn(C(=O)c2ccccc2F)c1)c1ccccc1O,1%,.,-4%,-2%,13%,?,.,.,.,.,.,
CC(=O)N1CCN(CC(=O)Nc2ccccc2C(=O)Nc2ccccc2)CC1,2%,.,.,.,?,.,3.5µM*,43%,?,-2%,-1%,
CC1SCC(NC(=O)c2cccc(Cl)c2)CS1 (stereo unspecified),2%,.,1%,5%,-6%,-8%,.,.,.,.,.,
CCC(=O)N(C1=C(NC(C)C)C(=O)c2ccccc2C1=O)C(C)C,-9%,.,-5%,1%,?,-3%,.,.,.,.,.,
CCC(=O)c1ccc(N2CCN(C(=O)c3ccccc3F)CC2)c(F)c1,-14%,-23%,-4%,8%,?,-10%,.,.,.,.,.,
Cc1ccc(/C=C/C(=O)Nc2ccc([N+](=O)[O-])cc2)o1,-2%,.,?,23%,1.8µM*,-27%,14µM*,22µM*,?,25µM*,?,
O=C1CC(N2CCN(c3ccccn3)CC2)C(=O)N1CC(c1ccccc1)c1ccccc1 (stereo unspecified),-9%,-40%,-6%,-5%,4.1µM*,-8%,28µM*,?,-8%,?,?,
COc1cccc(/C=C/C(=O)OCC(=O)c2ccccc2)c1OC,?,.,.,.,?,.,.,.,.,.,-3%,
COc1ccccc1NC(=O)CSc1nnc(-c2ccccc2)o1,18µM*,14µM*,?,?,?,-4%,.,.,.,.,?,
COc1cc(/C=N/NC(=O)c2ccc(CN3c4cccc5cccc(c45)S3(=O)=O)cc2)cc(OC)c1O,-1%,-27%,-2%,-5%,3.3µM*,-3%,3.5µM*,22µM*,?,25µM*,?,
COc1cc(OC)c(C(=O)OCC(=O)Nc2ccc(N3CCOCC3)cc2)cc1OC,-1%,.,.,.,?,.,.,.,.,.,.,
C=CCNC(=O)COC(=O)c1cc(S(=O)(=O)N2CCCCC2)ccc1Cl,0%,2%,-2%,-4%,8%,-1%,.,.,.,.,.,
COc1ccc(CNC(=O)Cn2c(=O)nc(-c3ccccc3)c3ccccc32)cc1OC,.,.,.,.,.,-7%,.,.,.,.,.,
O=C(COc1ccc(Cl)cc1)Nc1sc2c(c1C(=O)Nc1cccc(Cl)c1)CCCC2,.,-11%,.,.,.,?,.,.,.,.,.,
CN(C(=O)c1sc2nc(N3CCOCC3)c3c(c2c1N)CCCC3)c1ccccc1,-7%,-18%,-2%,-5%,13µM*,-7%,16µM*,22µM*,?,2%,-17%,ELG1 FLuc counter=-3%;FLuc biochem=3%
N#C/C(=C(/O)c1ccc([N+](=O)[O-])s1)c1nc2ccccc2[nH]1,-9%,.,-37%,-24%,2.1µM*,-17%,?,0.79µM*,-10%,0.89µM*,?,
COc1cc2ncnc(Nc3cccc(Cl)c3)c2cc1OC,.,-9%,-16%[46.1 µM],-9%[46.1 µM],.,5%,6.3µM*,7.1µM*,25µM*,18µM*,18µM*,
Cc1nn(-c2ccc(C(=O)N3CCN(S(=O)(=O)c4ccccc4C(F)(F)F)CC3)cc2)c(C)c1Cl,-2%,.,-14%,-7%,3.3µM*,4%,7.1µM*,?,?,?,?,
CCOC(=O)c1c(NC(=O)Cn2cc([N+](=O)[O-])cn2)sc2c1CCC2,1%,-18%,3%,-1%,1.8µM*,6%,-9%,18µM*,5%,7.9µM*,?,
COc1ccc(NC(=O)CN2C(=O)NC(C)(c3ccc(C)cc3)C2=O)cn1 (stereo unspecified),-3%,.,-5%,-2%,2%,0%,.,.,.,.,.,

# Assay outcomes (PubChem BioAssay)
